# Screening results (PubChem)
# A selection: hits, their analogues and other compounds. The true share with any hit is near 7.1%.
# LASV entry inh – Lassa virus entry inhibition; Lassa virus pseudotyped entry inhibition, cell-based qHTS; Potency, µM (series often up to 49.2 µM), without a hit: at the highest dose activity change, negative = inhibition, hits mostly inhibitors; 18,000 tested, 4.1% active
# Marburg entry – inhibitors of Marburg virus binding or entry into cells; Marburg virus pseudotype entry/binding inhibition, cell-based; Potency, µM (doses to about 49.2 µM), without a hit: at the highest dose activity change, negative = inhibition, hits mostly inhibitors; 18,000 tested, 6.5% active
# * hit, by the source's call; ? = inconclusive; / = no result given; ! = not active in a repeat; [ ] = another dose, or the depositor's remark. The call rests on the fitted dose curve; tested in HEK293 cells. On the % scale 0 is the no-effect control and ±100 the full control effect; potency means the concentration at half of the fitted maximal effect.
SMILES,LASV entry inh,Marburg entry
COc1cc(C=O)ccc1O,-4%,0%
O=C(N[C@H]1CN2CCC1CC2)c1ccc(Cl)cc1,-10%,?
O=C(/C=C/c1ccc(O)c(O)c1)c1ccc(O[C@@H]2O[C@H](CO)[C@@H](O)[C@H](O)[C@H]2O)c(O)c1O,2%,3.2µM*
CC1=CC(=C(c2ccc(N)cc2)c2ccc(N)cc2)C=CC1=N,7.9µM*,?
COc1cc2c(cc1O)C[C@H]1c3c(cc(O)c(OC)c3-2)CCN1C,15%[17.8 µM],20%[17.8 µM]
CCOC(=O)CN1C(=O)N(CC)C(C)=C(C(=O)OC)C1c1ccccc1 (stereo not given),-25%[8.59 µM],?
COc1ccc2c(c1)CCc1cnc(-n3ncc(C(=O)NCC(C)(C)CN(C)C)c3C)nc1-2,?,4.5µM*
C[C@@H]1CCCN1[C@H]1C[S+](=O)([O-])N[C@H]1COCc1ccccc1,/,16%
COCCN1C(=O)CC[C@@]23C1=NC(C(=O)OC)=C(C(=O)OC)[C@@H]2N(CC=C(C)C)c1ccccc13,-9%[8.59 µM],-14%[8.59 µM]
CCCCOc1ccc(C(=O)CCN2CCCCC2)cc1,-9%,?
CCC(=O)N[C@@H]1c2ccccc2C2(CCN(Cc3ccccn3)CC2)[C@H]1OC,-4%,9%
N#Cc1cc2c(OCC(O)CN3CCN(C(c4ccccc4)c4ccccc4)CC3)cccc2[nH]1 (stereo not given),16µM*,8.9µM*
CCC(=C(CC)c1ccc(O)cc1)c1ccc(O)cc1,6.3µM*,?
O=[N+]([O-])c1ccc(O)c([N+](=O)[O-])c1,0%,21%
COC(=O)N[C@H](CC(C)=O)c1cccc(F)c1,21%[8.59 µM],-7%[8.59 µM]
COc1cc2c(cc1OC)[C@@H]1O[C@](CCCCN3C(=O)c4ccccc4C3=O)(C2)Oc2c1c(=O)oc1ccccc21,-1%[8.59 µM],3%[8.59 µM]
CCN(CC)c1ccc(C(=C2C=CC(=[N+](CC)CC)C=C2)c2ccccc2)cc1,0.32µM*,0.28µM*
OC[C@H]1O[C@H](C#Cc2ccccc2)C=C[C@@H]1O,0%[8.59 µM],2%[8.59 µM]
C#CCCCON=C1C[C@@H](O)[C@H](O)[C@H]2[C@@H]3C(=O)N(c4ccc(F)cc4F)C(=O)[C@@H]3CC[C@H]12,2%[8.59 µM],-6%[8.59 µM]
CC(CC(c1ccccc1)c1ccccc1)NC(C)(C)C (stereo not given),?,13µM*
O=C(OCc1cn([C@@H]2C[C@H](c3ccc(Cl)cc3)N(Cc3cccs3)C[C@@H]2O)nn1)c1ccccc1,/,-25%
COc1cccc(-n2ncc3c(NN=Cc4cccc(F)c4)ncnc32)c1,/,-11%
CCOC(=O)CN1C(=O)[C@]2(O[C@H](C)CC3=CCCC32)c2c(Br)cccc21 (stereo not given in full),-7%[8.59 µM],?
COc1cc(CO[C@H]2C=C[C@@H](c3ccccc3)O[C@H]2CO)cc(OC)c1,-18%[8.59 µM],?
CN1C[C@H](CNC(=O)OCc2ccccc2)C[C@H]2c3cccc4c3c(cn4C)C[C@@H]21,?,10µM*
SMILES,LASV entry inh,Marburg entry
Fc1ccc(-c2nn3ccccc3c2-c2ccncc2)cc1,-15%,?
COc1ccc(CCN(C)Cc2cc(-c3cncnc3)ccc2O)cc1OC,-10%,-13%
CC1=C(C(=O)Nc2ccc3[nH]ncc3c2)C(c2ccc3ccccc3c2)CC(=O)N1 (stereo not given),0%,-7%
CCC=CC[C@@]1(C(=O)OC)C=C[C@@H](C)[C@H](c2ccccc2Br)N1C(=O)C(F)(F)F,5%[8.59 µM],-1%[8.59 µM]
CCC(C)CN1C(=O)NC(CCc2ccccc2)C(C(C)=O)=C1C (stereo not given),-10%[8.59 µM],?
O=C(OCCN1CCCCC1)C(O)(c1ccccc1)c1ccccc1,-17%,-14%
C#CCN1C(=O)[C@@]2(CC(C)=CC[C@@H](C)O2)c2ccccc21,-24%[8.59 µM],16%[8.59 µM]
Cc1cc(C)c(OCc2cn(CC(=O)c3ccc(O)cc3)nn2)c(C)c1,-22%,11%
COC(=O)C1=NN=C(C(=O)OC)[C@@]2(C)c3ccccc3NC12 (stereo not given in full),13%[8.59 µM],44%[8.59 µM]
CCOc1ccc2c(-c3ccnc(Nc4cc(OC)cc(C(F)(F)F)c4)n3)cnn2n1,/,6.3µM*
CN1[C@@H](c2ccccc2)COc2c(Cl)cccc2S1(=O)=O,-44%,-9%
CCCCCCCCCCCCCCCC(=O)O,4%,3%
CCC(C)CN1C(=O)NC(c2ccccc2)C(C(=O)OC)=C1C (stereo not given),/,-20%[8.59 µM]
CCCCCCCCCC[n+]1cccc([C@@H]2CCCN2C)c1,?,6.3µM*
Cc1nc(Nc2ncc(C(=O)Nc3c(C)cccc3Cl)s2)cc(N2CCN(CCO)CC2)n1,?,13µM*
COc1cccc(C(=O)NCc2nc(-c3cccc(NC(=O)c4ccoc4C)c3)oc2C)c1OC,18µM*,?
Cn1cc(C(=O)OCC2CCN(CCNS(C)(=O)=O)CC2)c2ccccc21,2%,?
Cn1cc(CN2CCOc3ccc(C(O)C4CCCCC4)cc3C2)cn1 (stereo not given),4%,-25%
O=C(NCc1nnc2n1CCN(Cc1cc(F)cc(F)c1)CC2)c1cccc(F)c1,?,5µM*
NS(=O)(=O)c1ccc(N=Nc2c(O)[nH]c3ccc(C(=O)NCc4ccncc4)cc23)cc1,/,26%
CCOC(=O)c1c(C)[nH]c2ccc3c(c12)CN1CCc2cc(OC)ccc2[C@@H]1O3,?,5.6µM*
CC(NN)c1ccccc1 (stereo not given),-2%,15%
O=c1[nH]cnc2c1ncn2[C@@H]1O[C@H](CO)[C@@H](O)[C@H]1O,3%,10%
CCn1c(-c2nonc2N)nc2c(C#CC(C)(C)O)nc(OCC(N)c3ccccc3)cc21 (stereo not given),/,3.1µM*
CCOC(=O)NN=C1C[C@@H](O)[C@@H](O)[C@@H]2[C@H]3C(=O)N(Cc4ccc5c(c4)OCO5)C(=O)[C@@H]3CC[C@H]12,4%[8.59 µM],-22%[8.59 µM]
SMILES,LASV entry inh,Marburg entry
CCOC(=O)CCN1C(=O)[C@@H]2[C@H]3[C@H](O)[C@H](O)CC(=NO[C@@H]4O[C@H](COC(C)=O)[C@@H](OC(C)=O)[C@H](OC(C)=O)[C@@H]4OC(C)=O)[C@H]3CC[C@H]2C1=O,-16%[8.59 µM],-6%[8.59 µM]
COC1=C2C[C@@H](C)C[C@H](OC)[C@H](O)[C@@H](C)/C=C(\C)[C@H](OC(N)=O)[C@@H](OC)/C=C\C=C(/C)C(=O)NC(=CC1=O)C2=O,18µM*,16µM*
NC(=NCCCCCCN=C(N)/N=C(\N)Nc1ccc(Cl)cc1)/N=C(\N)Nc1ccc(Cl)cc1,10µM*!,?
C=CCOC(=O)C(C(C)=O)[C@@H](NC(=O)OC)c1cccc(C(F)(F)F)c1 (stereo not given in full),1%[8.59 µM],4%[8.59 µM]
O=C(Nc1ccc(Cl)cc1)Nc1ccc(Cl)c(C(F)(F)F)c1,14µM*,11µM*
CCCCCC(=O)N1C[C@@H](n2cc(-c3ccc(F)cc3)nn2)[C@H](O)C[C@H]1c1ccccc1,-15%,?
CCOC(=O)CN1C(=O)C2(CC(C)=C[C@@H](C)O2)c2c(Br)cccc21 (stereo not given in full),32%[8.59 µM],3%[8.59 µM]
CCN1C(=O)N(S(=O)(=O)c2ccc(C)cc2)C(c2ccccc2)C(C(=O)OC)=C1C (stereo not given),-2%[8.59 µM],17%[8.59 µM]
O=S(=O)(O)c1cc(I)c(O)c2ncccc12,?,-20%
CCN1C(=O)[C@@H]2[C@H]3[C@H](O)[C@H](O)CC(=NO[C@H](C)c4cn([C@H](CO)Cc5ccccc5)nn4)[C@@H]3CC[C@H]2C1=O,/,-11%[8.59 µM]
C#Cc1ccccc1C[C@]1(C(=O)OC)C=C[C@H](C)[C@@H](c2ccccc2Br)N1C(=O)C(F)(F)F,0%[8.59 µM],7%[8.59 µM]
C[C@@H]1C(c2ccccc2)=CC(=O)c2nc3ccccc3cc2[C@@H]1C(=O)N1CCCC1,-3%[8.59 µM],-10%[8.59 µM]
